Test results published in PubChem BioAssay (NCATS).
Inconclusive results are not listed. Where a call stands in place of a potency, no number is given. A number with no mark means an inactive call. Active and inactive are the calls of the source. The call rests on the fitted dose curve; in most records, active means well fitted inhibition curve with a large enough effect; inconclusive means small, poorly fitted or top-dose-only effect; inactive means no such curve, though single readings can be large or run the other way.

How the values were obtained:
[1] = system: Zika virus NS2B-NS3 protease (unlinked complex); experiment: Primary screen GU Rhodamine qHTS for Zika virus inhibitors: Unlinked NS2B-NS3 protease assay (AID 1347159); conditions: Recombinant ZIKV NS2B-NS3 protease, Rhodamine110 substrate fluorescence; series mostly up to 107 µM; further: nearly all actives have a fitted effect of over 60% in size
Summary of the method: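 Enzyme 25 nM in Tris-HCl pH 8.0 + 0.01% Tween 20; compounds up to 114 microM, 15 min RT dark; + Rhod110 substrate 1.5 microM; read t0 and 15 min; delta fluorescence → % inhibition → 4-parameter Hill fit.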

[2] = system: Zika virus NS2B-NS3 protease (linked construct); experiment: Primary screen NINDS Rhodamine qHTS for Zika virus inhibitors (AID 1347160); conditions: purified NS2B-NS3 protease, Rhodamine110 substrate fluorescence; series mostly up to 57.1 µM; further: nearly all actives have a fitted effect of over 55% in size
Summary of the method: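 Enzyme (25 nM, linked NS2B-NS3) was preincubated 15 min with compound in 10 mM Tris-HCl pH 8.0, 0.01% Tween 20. Rhodamine110 substrate (1.5 microM) was then added and fluorescence read at start and after 15 min.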
Potency means the concentration at half of the fitted maximal effect.

With `Cc1ccc(-c2ccc3ncc4c(c3n2)n(C2CCN(C(=O)[C@H](C)O)CC2)c(=O)n4C)cn1` the Potency [1] was “inactive” and the Potency [2] was “inactive”.
With `CC(=O)O[C@H]1CC[C@H](C)[C@@]2(C)[C@H](OC(C)=O)c3c(C)coc3C(=O)[C@H]12` the Potency [1] was “inactive” and the Potency [2] was “inactive”.
For `O=C(NCc1cccc(O)c1)c1cc2cc(F)ccc2[nH]1`, the Potency [1] was “inactive” and the Potency [2] was “inactive”.
For `CC1(O)CCCC2(C)C1CCC13CC(CO)C(CCC12)C3` (stereo not drawn), the Potency [1] was “inactive” and the Potency [2] was “inactive”.
For `C[C@@H]1O[C@@H](O[C@@H]2CO[C@@H](O[C@H]3CC[C@@]4(C)C(CC[C@]5(C)C4CC=C4[C@@H]6CC(C)(C)CC[C@]6(C(=O)O[C@@H]6O[C@H](CO)[C@@H](O)[C@H](O)[C@H]6O)CC[C@]45C)[C@]3(C)CO)[C@H](O)[C@H]2O[C@@H]2O[C@H](CO)[C@@H](O)[C@H](O)[C@H]2O)[C@H](O)[C@H](O)[C@H]1O` (stereo partly drawn), the Potency [1] was “inactive” and the Potency [2] was “inactive”.
For `Cc1cccc(Oc2cnc(=O)[nH]c2)c1`, the Potency [1] was “inactive” and the Potency [2] was “inactive”.
In the case of `O=C(O)CC(=O)OC[C@H]1O[C@@H](Oc2ccc3c(c2)OC[C@H]2c4cc5c(cc4O[C@@H]32)OCO5)[C@H](O)[C@@H](O)[C@@H]1O`, the Potency [1] was “inactive” and the Potency [2] was “inactive”.
In the case of `CC1(C)CC[C@@]2(C(=O)O[C@@H]3O[C@H](CO)[C@@H](O)[C@H](O)[C@H]3O)C(C1)C1=CCC3[C@@]4(C)CC[C@@H](O[C@@H]5O[C@H](C(=O)O)[C@@H](O[C@@H]6OC[C@@H](O)[C@H](O)[C@H]6O)[C@H](O[C@@H]6OC[C@](O)(CO)[C@H]6O)[C@H]5O)C(C)(C)C4CC[C@@]3(C)[C@]1(C)C[C@H]2O` (stereo partly drawn), the Potency [1] was “inactive” and the Potency [2] was “inactive”.
For `O=C1N=C(N2CCOCC2)CN1c1ccc(Cl)cc1`, the Potency [1] was “inactive” and the Potency [2] was “inactive”.
For `COC(=O)[C@@H](O)[C@H]1[C@@]2(C)CC3(O)[C@@H](C(=O)[C@H]2O)[C@]24O[C@]25CC(=O)O[C@@H](c2ccoc2)[C@]5(C)CCC4[C@]13C` (stereo partly drawn), the Potency [1] was “inactive” and the Potency [2] was “inactive”.
For `O=C1CCC=CC1(O)C(=O)OCc1ccccc1O[C@@H]1O[C@H](CO)[C@@H](O)[C@H](O)[C@H]1O` (stereo partly drawn), the Potency [1] was “inactive” and the Potency [2] was “inactive”.
For `Cc1nc(NC(=O)N2CCCC2C(N)=O)sc1-c1csc(C(C)(C)C)n1` (stereo not drawn), the Potency [1] was “inactive” and the Potency [2] was “inactive”.
`CNC(=O)c1ccccc1Nc1cc(Nc2ccc(N3CCOCC3)cc2OC)ncc1C(F)(F)F` was tested, and the Potency [1] was “inactive” and the Potency [2] was “inactive”.
In the case of `CS(=O)(=O)c1ccc(-c2nnc(/C=C/c3nnc(-c4ccc(C#N)cc4)o3)n2-c2ccccc2Cl)nc1`, the Potency [1] was “inactive” and the Potency [2] was “inactive”.
For `COc1cccc(-c2cc(NCc3ccc4c(c3)OCO4)nc(N)n2)c1`, the Potency [1] was “inactive” and the Potency [2] was “inactive”.
`CN1CCc2nc(C(=O)N[C@@H]3C[C@@H](C(=O)N(C)C)CC[C@@H]3NC(=O)C(=O)Nc3ccc(Cl)cn3)sc2C1` was tested, and the Potency [1] was “inactive” and the Potency [2] was “inactive”.
For `CC1(C)CC(NC(=O)C(=O)Nc2ccc(Br)cc2)CC(C)(C)N1`, the Potency [1] was “inactive” and the Potency [2] was “inactive”.
With `O=C(Nc1nc2ccccc2n1CCc1ccccc1)c1ccccc1` the Potency [1] was “inactive” and the Potency [2] was “inactive”.
With `CCCOC(c1cc2nccc(C(=O)O)c2[nH]1)c1ccccc1Cl` (stereo not drawn) the Potency [1] was “inactive” and the Potency [2] was “inactive”.
With `CC(Oc1cc(-n2cnc3ccc(CN4CCN(C)CC4)cc32)sc1C(N)=O)c1ccccc1C(F)(F)F` (stereo not drawn) the Potency [1] was “inactive” and the Potency [2] was “inactive”.
With `CNC(=O)c1ccccc1Nc1nc(Nc2ccc3c(c2OC)CCC[C@@H](N2CCN(CCO)CC2)C3)ncc1Cl` the Potency [1] was “inactive” and the Potency [2] was “inactive”.
`C=C(C)C(=O)OC1C(OC(C)=O)/C(C=O)=C\CC/C(CO)=C/C2OC(=O)C(=C)C21` (stereo not drawn) was tested, and the Potency [1] was “inactive” and the Potency [2] was “inactive”.
In the case of `C=C1C[C@]23C[C@H]1CC[C@H]2C1=C[C@H]2OC(=O)[C@@](C)([C@H]1[C@@H]3C(=O)O)[C@H]2O`, the Potency [1] was “inactive” and the Potency [2] was “inactive”.
For `CC12CCC(OC3OC(CO)C(O)C(OC4OC(CO)C(O)C(O)C4O)C3O)CC1=CCC1C2CCC2(C)/C(=C3/COC(=O)C3)CCC12O` (stereo not drawn), the Potency [1] was “inactive” and the Potency [2] was “inactive”.
With `C[C@H]1CC[C@@]2(OC1)O[C@H]1CC3C4CC[C@H]5C[C@@H](O)[C@H](O)C[C@]5(C)C4=CC(=O)[C@]3(C)[C@H]1[C@@H]2C` (stereo partly drawn) the Potency [1] was “inactive” and the Potency [2] was “inactive”.
In the case of `C=C[C@H]1CN2CC[C@H]1C[C@@H]2C(O)c1ccnc2ccc(OC)cc12` (stereo partly drawn), the Potency [1] was “inactive” and the Potency [2] was “inactive”.
`O=C(C(c1ccccc1)c1ccccc1)N1CCN(CC(O)COc2cccc3ncccc23)CC1` (stereo not drawn) was tested, and the Potency [1] was “inactive” and the Potency [2] was “inactive”.
`O=C(O)c1ccc(OC2OC(CO)C(O)C(O)C2O)cc1` (stereo not drawn) was tested, and the Potency [1] was “inactive” and the Potency [2] was “inactive”.
In the case of `CC(C)C1=CC2C(CC[C@]2(C)O)[C@](C)(O)CC1` (stereo partly drawn), the Potency [1] was “inactive” and the Potency [2] was “inactive”.
For `CC(C)/C=C1\NC(=O)C(C(C)C)n2c1nc1c(c2=O)C=CC=CO1` (stereo not drawn), the Potency [1] was “inactive” and the Potency [2] was “inactive”.
With `CC(C)S(=O)(=O)N[C@H]1CCOC[C@@H]1c1ccc(-c2ccc(C#N)s2)cc1` the Potency [1] was “inactive” and the Potency [2] was “inactive”.
For `C=C1C(=O)OC2C1C(O)CC1(C)C(O)CCC(C=O)C21` (stereo not drawn), the Potency [1] was “inactive” and the Potency [2] was “inactive”.
For `CC(NC(=O)CCc1nc2ccccc2c(=O)[nH]1)c1ccccc1` (stereo not drawn), the Potency [1] was “inactive” and the Potency [2] was “inactive”.
For `C=C1[C@@H]2CC[C@@H]3[C@@](CCC4C(C(=O)O)(C(=O)O)C[C@@H](O[C@@H]5O[C@H](CO)[C@@H](O)[C@H](O)[C@H]5OC(=O)CC(C)C)C[C@]43C)(C2)[C@H]1O` (stereo partly drawn), the Potency [1] was “inactive” and the Potency [2] was “inactive”.
With `C[C@@H]1O[C@@H](O[C@@H]2[C@@H](O)[C@@H](O[C@]3(CO)O[C@H](CO)[C@@H](O)[C@@H]3OC(=O)/C=C/c3ccc(O)cc3)O[C@H](CO)[C@H]2OC(=O)/C=C/c2ccc(O)cc2)[C@H](O)[C@H](O)[C@H]1O[C@@H]1O[C@@H](C)[C@H](O[C@@H]2OC[C@](O)(CO)[C@H]2O)[C@@H](O)[C@H]1O` the Potency [1] was “inactive” and the Potency [2] was “inactive”.
`C/C=C(\C)C(=O)O[C@@H]1CC2[C@@H](CC=C3C[C@@H](O[C@H]4C[C@H](OC)[C@H](O[C@H]5C[C@H](OC)[C@H](O[C@@H]6O[C@H](C)[C@@H](O[C@H]7C[C@H](OC)[C@H](O[C@@H]8O[C@H](CO)[C@@H](O)[C@H](O)[C@H]8O)[C@@H](C)O7)[C@H](OC)[C@H]6O)[C@@H](C)O5)[C@@H](C)O4)CC[C@@]32C)[C@@]2(O)CC[C@H](C(C)=O)[C@@]12C` (stereo partly drawn) gave an activity change, negative = inhibition [1] of 8.5% [at 19.1 µM] and an activity change, negative = inhibition [2] of 18.6% [at 10.7 µM].
In the case of `Cc1cc(Nc2cc(N3CCN(C)CC3)nc(/C=C/c3ccccc3)n2)n[nH]1`, the Potency [1] was “inactive” and the Potency [2] was “inactive”.
`OCc1ccc(O[C@@H]2O[C@H](CO)[C@@H](O)[C@H](O)[C@H]2O)cc1` was tested, and the Potency [1] was “inactive” and the Potency [2] was “inactive”.
`CC(C)(C)NCCCNC(=O)c1cccc(Br)c1` was tested, and the Potency [1] was “inactive” and the Potency [2] was “inactive”.
`O=C(O[C@H]1[C@@H]2C=CO[C@@H](O[C@@H]3O[C@H](CO)[C@@H](O)[C@H](O)[C@H]3O)[C@@H]2[C@@]2(CO)O[C@@H]12)c1ccccc1` was tested, and the Potency [1] was “inactive” and the Potency [2] was “inactive”.
With `CC(=O)OC1C(c2ccccc2)CCC(c2ccccc2)C1OC(C)=O` (stereo not drawn) the Potency [1] was “inactive” and the Potency [2] was “inactive”.
`COC(=O)C12C(=O)C(C)=C(O)C1(C)C(C)=CC1C3(CO)CCC(O)C(C)(C)C3CCC12C` (stereo not drawn) was tested, and the Potency [1] was “inactive” and the Potency [2] was “inactive”.
With `COc1cc2ncnc(Nc3cccc(O)c3)c2cc1OC` the Potency [1] was “inactive” and the Potency [2] was “inactive”.
In the case of `COc1c2c(c(C)c3c1C(=O)OC3)O[C@@]1(C)CC(O)C(C(C)(C)O)[C@](C)(CCC(=O)O)[C@H]1C2` (stereo partly drawn), the Potency [1] was “inactive” and the Potency [2] was “inactive”.
In the case of `COc1c2c(c(C)c3c1C(=O)OC3)OC1(C)CC(O)C(C(C)(C)O)C(C)(CCC(=O)O)C1C2` (stereo not drawn), the Potency [1] was “inactive” and the Potency [2] was “inactive”.
`COC(C(=O)N1Cc2[nH]nc(NC(=O)c3ccc(N4CCN(C)CC4)cc3)c2C1)c1ccccc1` (stereo not drawn) was tested, and the Potency [1] was “inactive” and the Potency [2] was “inactive”.
For `O=C(Nc1ccccc1-c1cn2c(CN3CCNCC3)csc2n1)c1ccc2ccccc2n1`, the Potency [1] was “inactive” and the Potency [2] was “inactive”.
With `C[C@@H]1O[C@@H](O[C@H]2[C@H](O)[C@@H](C(=O)O)O[C@@H](O[C@H]3CC[C@@]4(C)C(CC[C@]5(C)C4CC=C4C6CC(C)(C)CC[C@]6(C(=O)O)CC[C@]45C)C3(C)C)[C@@H]2O[C@@H]2OC[C@@H](O)[C@H](O)[C@H]2O)[C@H](O)[C@H](O)[C@H]1O` (stereo partly drawn) the Potency [1] was 8.91 µM (active) and the Potency [2] was 3.1 µM (active).
For `Cc1cccc(C)c1OCc1cc(C(=O)N2CCC(c3ccncc3)CC2)no1`, the Potency [1] was “inactive” and the Potency [2] was “inactive”.
In the case of `O=C1NC(Cc2c[nH]c3ccccc23)C(=O)NC1Cc1cnc[nH]1` (stereo not drawn), the Potency [1] was “inactive” and the Potency [2] was “inactive”.
With `O=C(O)c1cn(C2CC2)c2cc(N3C[C@@H]4C[C@H]3CN4)c(F)cc2c1=O` the Potency [1] was “inactive” and the Potency [2] was “inactive”.
`CC1(C(=O)O)CCCC2(C)C3=CCC4CC3(CCC12)CC4CO` (stereo not drawn) was tested, and the Potency [1] was “inactive” and the Potency [2] was “inactive”.
With `O=C1OCc2cc3cccc(O[C@@H]4O[C@H](CO)[C@@H](O)[C@H](O)[C@H]4O)c3c(O)c21` the Potency [1] was “inactive” and the Potency [2] was 11.2 µM (active).
`C/C=C1\[C@H](O[C@@H]2O[C@H](CO)[C@@H](O)[C@H](O)[C@H]2O)OC=C2C(=O)OCCc3ccc(O)c(c3)Oc3ccc(cc3)CCOC(=O)C[C@H]21` was tested, and the Potency [1] was “inactive” and the Potency [2] was “inactive”.
For `CS(=O)(=O)N1CCC(NC(=O)c2[nH]ncc2NC(=O)c2c(Cl)cccc2Cl)CC1`, the Potency [1] was “inactive” and the Potency [2] was “inactive”.
With `C[C@]12C[C@@H](O)[C@@H]3C[C@@]1(O[C@@H]1O[C@H](CO)[C@@H](O)[C@H](O)[C@H]1O)[C@]3(COC(=O)c1ccccc1)C(=O)O2` the Potency [1] was “inactive” and the Potency [2] was “inactive”.
In the case of `CN(C)C(=O)NC1CCC(CCN2CCN(c3cccc(Cl)c3Cl)CC2)CC1` (stereo not drawn), the activity change, negative = inhibition [1] was 13.9% [at 19.1 µM] and the outcome [2] was “inactive [at 10.7 µM]”.
`CC(=O)O[C@@H]1[C@@H](OC(=O)/C=C/c2ccccc2)[C@@H](OC(C)=O)[C@H](O[C@H]2[C@@H]3C=CO[C@@H](O[C@@H]4O[C@H](CO)[C@@H](O)[C@H](O)[C@H]4O)[C@@H]3[C@@]3(CO)O[C@@H]23)O[C@H]1C` was tested, and the Potency [1] was “inactive” and the Potency [2] was “inactive”.
For `CC1=CC(=O)C(=C(C)C)CC2C1CCC2(C)O` (stereo not drawn), the Potency [1] was “inactive” and the Potency [2] was “inactive”.
